Screens (PubChem BioAssay)
BoNT A protease: BoNT/A light chain protease inhibitors, primary screen, biochemical, flow cytometry, MLPCN library | Botulinum neurotoxin type A light chain protease (Clostridium botulinum A str. ATCC 3502) | multiplex microsphere protease substrate cleavage | inhibition, % at 10 µM | 0.17% of 360,000 active
Autofluor counter: counter-screen for toxin protease inhibitors: compound fluorescence. compound autofluorescence counterscreen, microsphere flow cytometry; stronger effect = higher value. AID 624483. 3.1% of 360,000 active. fluorescence intensity (test concentration not listed); in the data active = fluorescence intensity above about 16000; inconclusive = no clear call, values can overlap the other calls
GDH-TPI counter-1: GDH-TPI coupling enzyme inhibitors, primary screen, artefact control for M. tuberculosis FBA inhibitor project, biochemical, absorbance, full deck | GDH-TPI coupled enzyme counterscreen, NADH absorbance | inhibition, % at 4.8 µM | 1.2% of 360,000 active; in the data active = inhibition above about 30%
FBA Mtb inh: Mtb FBA enzyme inhibitors, primary screen, biochemical, fluorescence, strain H37Rv; Fructose-bisphosphate aldolase (Mycobacterium tuberculosis (strain ATCC 25618 / H37Rv)), …; purified M. tuberculosis FBA, fluorescence read-out; inhibition, % at 1 µM; 2.3% of 360,000 active; in the data active = inhibition above about 27%
BoNT F protease: BoNT/F light chain protease inhibitors, primary screen, biochemical, flow cytometry, MLPCN library. inhibition, % at 10 µM. 0.22% of 360,000 active. Botulinum neurotoxin type F light chain protease (Clostridium botulinum). Multiplex microsphere protease cleavage assay; in the data active = inhibition above about 35%, passing the limit was not always enough; inconclusive = no clear call, values can overlap the other calls
Anthrax LF inh2: Bacillus anthracis LF protease inhibitors, primary screen, biochemical, multiplex microsphere, MLPCN library; 0.12% of 360,000 active; AID 588501, 2011; Lethal factor (Bacillus anthracis), P15917; multiplex microsphere protease cleavage assay; inhibition, % at 10 µM
Target sequence (P15917 whole entry, looked up): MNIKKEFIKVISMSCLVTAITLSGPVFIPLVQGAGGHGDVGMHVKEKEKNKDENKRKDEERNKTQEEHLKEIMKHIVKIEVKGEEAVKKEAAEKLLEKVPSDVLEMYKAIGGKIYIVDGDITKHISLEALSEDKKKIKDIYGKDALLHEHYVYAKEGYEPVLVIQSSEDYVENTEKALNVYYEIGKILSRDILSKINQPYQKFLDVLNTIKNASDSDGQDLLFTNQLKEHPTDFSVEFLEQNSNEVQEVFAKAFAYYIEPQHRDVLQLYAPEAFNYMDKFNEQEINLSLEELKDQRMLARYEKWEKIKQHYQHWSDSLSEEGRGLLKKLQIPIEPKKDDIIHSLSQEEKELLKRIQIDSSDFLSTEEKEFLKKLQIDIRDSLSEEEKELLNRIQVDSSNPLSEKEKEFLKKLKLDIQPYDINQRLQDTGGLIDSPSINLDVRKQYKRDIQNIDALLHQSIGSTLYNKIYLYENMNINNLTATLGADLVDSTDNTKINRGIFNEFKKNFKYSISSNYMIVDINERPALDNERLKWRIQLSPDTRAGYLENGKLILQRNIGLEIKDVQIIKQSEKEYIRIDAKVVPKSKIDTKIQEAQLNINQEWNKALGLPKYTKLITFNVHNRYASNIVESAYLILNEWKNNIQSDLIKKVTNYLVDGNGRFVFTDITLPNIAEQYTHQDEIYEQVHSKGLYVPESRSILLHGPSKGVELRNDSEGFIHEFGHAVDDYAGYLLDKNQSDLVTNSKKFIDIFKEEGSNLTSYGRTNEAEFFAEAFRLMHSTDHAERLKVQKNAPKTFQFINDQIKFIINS
Mtb FBA inh conf: M. tuberculosis aldolase blockers, biochemical, fluorescence, strain H37Rv, confirmation | shares compounds with FBA Mtb inh | purified M. tuberculosis FBA, fluorescence read-out | inhibition, % at 1 µM | 78% of 5,600 active; in the data active = inhibition above about 27%
GDH-TPI counter-2: GDH-TPI coupling enzyme inhibitors, artefact control for M. tuberculosis FBA inhibitor project, biochemical, fluorescence, high throughput. shares compounds with FBA Mtb inh. 81% of 5,600 active. inhibition, % at 1 µM. GDH-TPI coupled enzyme counterscreen; in the data active = inhibition above about 10%
GDH-TPI DR: GDH-TPI coupling enzyme inhibitors, dose response, artefact control for M. tuberculosis FBA inhibitor project, biochemical, fluorescence, IC50; shares compounds with FBA Mtb inh; IC50, µM; 79% of 170 active; GDH-TPI coupled enzyme assay, artifact counterscreen; call rule not given here
A number is an active result; i = inactive; ? = inconclusive; nt = not tested or not shown; + = active, no number. The list is not random: actives were taken first. Their share in the collection is about 6.7%. Cut-off read from the data, not from the text of the source, unless noted: active = inhibition above about 30%; inconclusive = no clear call, values can overlap the other calls; inactive = below that.

SMILES | BoNT A protease | Autofluor counter | GDH-TPI counter-1 | FBA Mtb inh | BoNT F protease | Anthrax LF inh2 | Mtb FBA inh conf | GDH-TPI counter-2 | others
COC(=O)COc1ccc(S(=O)(=O)NCCC2=CCCCC2)cc1 | i | i | i | i | i | i | nt | nt
COCCCNC(=O)C[C@H]1C[C@H](C(=O)N2CCOCC2)[C@@]2(CCC3CCCC3)c3[nH]c4cc(-c5ccco5)ccc4c3CCN2C1=O | i | i | i | i | i | i | nt | nt
CCC(C)Nc1nc(-c2ccc3c(c2)NC(=O)CO3)cs1 (stereo unspecified) | i | ? | i | i | i | i | nt | nt
Cc1cc(NC(=O)C(C)Sc2nc(-c3ccccc3)cc(=O)[nH]2)no1 (stereo unspecified) | i | i | i | i | i | i | nt | nt
O=C(NC1CCCCC1)c1ccccc1NC(=O)C1CC(=O)N(c2ccccc2)C1 (stereo unspecified) | i | i | i | i | i | i | nt | nt
CCN(C(=O)COC(=O)c1cc(-c2cccs2)nc2ccccc12)C1CCS(=O)(=O)C1 (stereo unspecified) | i | i | i | 72 | i | i | 45 | 45
CCCCN(c1ccccc1)S(=O)(=O)c1cccc(C(=O)O)c1 | i | i | i | i | i | i | nt | nt
COc1ccc(-c2ccnc3cc(C(=O)O)nn23)cc1 | i | i | i | 35.9 | i | i | i | i
c1cncc(-c2nnc(-c3cccs3)o2)c1 | i | i | i | 51.1 | i | i | 70.2 | 47.1
COc1ccc(OC)c(/C=N\NC(=O)c2ccc(-c3ccccc3)cc2)c1 | i | i | i | i | i | i | nt | nt
CCn1c(SCC(N)=O)nnc1-c1ccco1 | i | i | i | i | i | i | nt | nt
O=C(CCCCCn1c(=S)[nH]c2ccc(N3CCOCC3)cc2c1=O)NCc1ccc2c(c1)OCO2 | i | i | i | 44 | i | i | + | +
Cc1nc(N2CCOCC2)c(C#N)c2c1COC(C)(C)C2 | i | 20542 | i | 51.1 | i | i | i | i
Cc1ccc2[nH]c3c(NCCCN4CCCC4=O)ncnc3c2c1 | i | i | i | 39 | i | i | i | 27
COc1ccc(NC(=O)CN(C)C(=O)c2cc(-c3ccco3)nc3ccccc23)cc1 | i | i | i | 45 | i | i | + | +
COc1ccc2ccc(=O)oc2c1CC(O)C(C)(C)O (stereo unspecified) | i | i | i | 66 | i | i | i | i
Cc1cn2c(nc(=O)c3cccnc32)s1 | i | i | i | 36 | i | i | 107 | 87
COc1cc2cc(CN(Cc3cccnc3)C(=O)NCc3ccccc3)c(=O)[nH]c2cc1OC | i | i | i | 32 | i | i | i | 20
Cn1cc(-c2ccc(C(=O)NCc3cccc(Cl)c3)c3occc23)cn1 | i | i | i | 41.6 | i | i | i | i
Nc1c(Cl)cc(Cl)cc1C(=O)OCC(=O)N1CCCC1=O | i | i | i | i | i | i | nt | nt
COc1ccc(S(=O)(=O)Cc2ccc(C(=O)NCc3ccco3)o2)cc1 | i | i | i | i | i | i | nt | nt
Cc1ccc(S(=O)(=O)c2nc(-c3ccco3)oc2SCC(N)=O)cc1 | i | i | i | i | i | i | nt | nt
O=C(CSc1nnc(CNC(=O)c2ccccc2)o1)Nc1nccs1 | i | i | i | i | i | i | nt | nt
N#CCc1ccc(Oc2ncc(C(F)(F)F)cc2Cl)cc1 | i | i | i | 44 | i | i | 123 | 102
Cc1cccc(C)c1NC(=O)CSc1nnc(-c2cccnc2)o1 | i | i | i | i | i | i | nt | nt
SMILES | BoNT A protease | Autofluor counter | GDH-TPI counter-1 | FBA Mtb inh | BoNT F protease | Anthrax LF inh2 | Mtb FBA inh conf | GDH-TPI counter-2 | others
CC1CCC2(CC1)NC(=O)N(CC(=O)Nc1ccccc1-c1ccccc1)C2=O (stereo unspecified) | i | i | i | 54.6 | i | i | i | i
COc1ccc(Cc2nc3ccc(C(=O)NCCSC)cc3o2)cc1 | i | i | i | i | ? | i | nt | nt
COc1ccccc1N1C(=O)NC(=O)/C(=C/c2ccc3c4c(cccc24)CC3)C1=O | i | i | i | 38 | i | i | i | i | GDH-TPI DR=3.9
CN(C)S(=O)(=O)c1ccc(S(=O)(=O)N(Cc2ccco2)Cc2ccccc2Cl)cc1 | i | i | i | i | i | i | nt | nt
CC[C@]12c3[nH]c4ccc(OC)cc4c3CCN1C(=O)C(CC(=O)NCC13CC4CC(CC(C4)C1)C3)C[C@@H]2C(=O)N1CCN(C(=O)C2CC2)CC1 (stereo partly specified) | i | i | i | i | i | i | nt | nt
C/C(=C\C(=O)O)C(=O)Nc1nccs1 | i | i | i | i | ? | i | nt | nt
CCOc1ccc2[nH]c3c(NCCO)ncnc3c2c1 | i | i | i | 78 | i | i | 45 | 43
Cc1[nH]c2ccccc2c1C(=O)C(=O)NCC1CCCO1 (stereo unspecified) | i | i | i | i | i | i | nt | nt
Cn1c2ccccc2c(=O)c2ccc(C#CC3(N)CCCCC3)cc21 | i | i | i | 92.4 | i | i | 35.1 | 18.9
Cn1c(CCc2ccc(N)cc2)nc2ccccc21 | i | i | i | i | i | i | nt | nt
Nc1nc2ccccc2cc1-c1cccs1 | i | i | i | 69 | i | i | 76 | 62
CC(C)SCC(=O)Nc1ncc2c(n1)-c1ccccc1CC2 | i | i | i | 28.8 | i | i | i | i
CCOC(=O)CNC(=O)c1ccc2[nH]c3ccccc3c2c1 | i | i | i | 60.5 | i | i | i | i
Cc1c(C)c2ccc(OCC(=O)N(C)C3CCS(=O)(=O)C3)c(C)c2oc1=O (stereo unspecified) | i | i | i | 89 | i | i | 71 | 64
CSCCC(NC(=O)COc1cccc2ccccc12)C(=O)O (stereo unspecified) | i | i | i | i | i | i | nt | nt
CCOC(=O)Cc1cc(=O)n2[nH]c(-c3ccccc3)c(-c3ccccc3)c2n1 | i | i | i | 43 | i | i | 81 | 67
Cn1c(-c2ccc(Cl)nc2)nc2ccccc21 | i | i | i | 37 | i | i | 113 | 83
Cn1c2ccccc2c(=O)c2cc(C#CC3(O)CCCCC3)ccc21 | i | i | i | 92.6 | i | i | i | i
